Laboratory results from PubChem BioAssay.
Records with an inconclusive call do not appear. Calls of active or inactive are those of the source.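 The calls were made as follows, unless noted: active = viability increase at or above a cutoff of the median across tested compounds plus 3 SD (cut at about 8.5% in these data, passing the limit was not always enough); inconclusive = some gains above the cutoff, reason not given; inactive = the rest.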

Tests used:
[1] = reducers of endogenous Her2 protein level, primary screen, SKBR3 breast tumor cells, AlphaScreen, ATP viability (AID 461;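 active = Her2 level under about 52% in both replicate screens, with viability over 70% of control, limit read from the data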;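 as to Her2 level: lower value means less Her2 protein in the cells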;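 as to viability: percent of carrier control wells set as 100% viability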); conditions: 18-24 h, measured here: SKBR3 viability, ATP luminescence, at 10 µM
[2] = target: Receptor tyrosine-protein kinase erbB-2 (Homo sapiens) (UniProt P04626); assay: as above; conditions: 18-24 h, at 10 µM, stronger effect = lower value
[3] = SK-BR-3 cell growth inhibitors, pilot screen, 24 h, human (AID 572;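 active = viability at or below 10% of carrier control in both of two separate runs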;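 also: compound exposure lasted between 18 and 24 h rather than exactly 24 h; 100% = carrier-treated control wells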); conditions: SK-BR-3 viability, CellTiter-Glo luminescence, at 10 µM, stronger effect = lower value
[4] = HUVEC growth inhibition – cell-based, human, primary screen (AID 575;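 active = viability at or below 30% in both replicate assays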;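 also: 100% = median of untreated cell wells with 0.1% DMSO on each plate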); conditions: HUVEC proliferation, CellTiter-Glo luminescence, 72 h; at 10 µM; stronger effect = lower value
[5] = growth inhibitors of H69AR lung tumor, primary screen, human, duplicate replicates (AID 580;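 active = viability at or under a set limit in both replicates, limit being median viability minus 3 SD, cut at about 48% in these data, passing the limit was not always enough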;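 also: 100% = mean luminescence of untreated wells and 0% = no signal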); conditions: H69AR lung tumor cells viability, ATP luminescence, 72 h; at 10 µM; stronger effect = lower value
[6] = reversal of MRP1-mediated doxorubicin resistance, pilot screen, H69AR cells, doxorubicin co-treatment (AID 601;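 active = viability loss from added drug above about 55%, and viability with drug at most 40%, in both replicates, limit read from the data, passing the limit was not always enough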); conditions: CellTiter-Glo, 72 h, at 10 µM; for differential viability (reversal): stronger effect = higher value
[7] = 384-well plate pilot, post-Golgi transport modulator project, inhibition of yeast transport mutant growth (AID 636; in the data active = inhibition above about 31%); conditions: absorbance 615 nm, about 18 h, stronger effect = higher value
[8] = growth suppression of yeast trafficking mutant, preliminary HTS, modulators of trafficking downstream of Golgi apparatus project, 1536-format plate, OD 615 nm (AID 637; in the data active = inhibition above about 30%); conditions: yeast transport mutant growth, absorbance 615 nm, 18 h; stronger effect = higher value
[9] = OD615 S. cerevisiae growth inhibition, permissive medium, pilot counter-assay, permissive growth control for S. cerevisiae lifespan shortening project (AID 705;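 active = growth inhibition above 25% in both replicates, a cutoff set 3 SD above the mean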); conditions: OD615, 24 h, at 10 µM, stronger effect = higher value
[10] = Restrictive medium S. cerevisiae growth inhibition, OD615, pilot screen of yeast lifespan reduction project, restrictive growth control (AID 706;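 active = growth inhibition above a set limit, 3 SD over mean compound inhibition, in both replicates, cut at about 43% in these data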;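 also: modified DeaD lifespan yeast strain shifted to restrictive glucose medium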); conditions: OD615, 48 h, at 10 µM, stronger effect = higher value
[11] = viability gain of MRP-1-high H69AR cells under doxorubicin, pilot screen, MRP-1 activator project, CellTiter-Glo, duplicate (AID 807); conditions: H69AR viability with doxorubicin, CellTiter-Glo luminescence; at 10 µM; stronger effect = higher value;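 also: compound pretreatment 18-22 h then 72 h combined with doxorubicin; 0% = doxorubicin alone and 100% = vehicle without doxorubicin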
[12] = growth suppression of beta-catenin knockout HCT116, pilot screen, human colon tumor cells (AID 823;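 active = cell viability at or below a set limit in both duplicate runs, the limit being the all-compound median minus 4 SD, cut at about 23% in these data, passing the limit was not always enough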;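 also: 0% = wells killed by 20 µM Hyamine and 100% = untreated DMSO cell wells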); conditions: CellTiter-Glo, 60 h, at 10 µM, stronger effect = lower value
[13] = growth suppression of PTEN-deleted HCT116, pilot screen, cell-based, HCT116 clonal line, CellTiter-Glo (AID 824;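 active = viability at or below 27.92% in each of two runs, the all-compound median minus 4 SD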;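 also: 0% = 20 µM Hyamine control and 100% = vehicle cell control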); conditions: 60 h, at 10 µM, stronger effect = lower value
[14] = inhibitors of the yeast RAM network, pilot screen, dse1pr::URA3 reporter, 5-FOA selection (AID 869;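 active = inhibition over a set limit, the all-compound mean plus 3 SD, in both replicate runs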;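 also: 0% = DMSO wells with no growth and 100% = 10 µM 1-NA-PP1 with full growth; RAM network block rescues cells from 5-FOA so hits raise OD615 growth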); conditions: S. cerevisiae dse1pr::URA3 5-FOA growth, OD615, 2 d; at 10 µM; stronger effect = higher value; strain carries analog-sensitive mutant Cbk1 kinase
[15] = RAM signaling pathway blockade in yeast – S. cerevisiae, Pdr1DBD-CYC8 efflux-inhibited sensitized strain, primary screen (AID 1298;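 active = RAM network inhibition above 8.4% in each of two replicates, 3 SD over the compound average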;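 also: 0% = DMSO untreated cells without growth and 100% = 10 µM 1-NA-PP1 full growth; higher means more yeast growth rescued from 5-FOA killing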); conditions: S. cerevisiae cbk1-as DSE1-URA3 strain, 5-FOA growth OD615, 2 d; at 50 µM; stronger effect = higher value
[16] = H69AR cells + 2 uM doxorubicin, measured here: viability with 2 uM doxorubicin, stronger effect = lower value
[17] = H69AR cells, compound alone cytotoxicity

Sequence of Receptor tyrosine-protein kinase erbB-2 (Homo sapiens) (P04626 whole entry, looked up): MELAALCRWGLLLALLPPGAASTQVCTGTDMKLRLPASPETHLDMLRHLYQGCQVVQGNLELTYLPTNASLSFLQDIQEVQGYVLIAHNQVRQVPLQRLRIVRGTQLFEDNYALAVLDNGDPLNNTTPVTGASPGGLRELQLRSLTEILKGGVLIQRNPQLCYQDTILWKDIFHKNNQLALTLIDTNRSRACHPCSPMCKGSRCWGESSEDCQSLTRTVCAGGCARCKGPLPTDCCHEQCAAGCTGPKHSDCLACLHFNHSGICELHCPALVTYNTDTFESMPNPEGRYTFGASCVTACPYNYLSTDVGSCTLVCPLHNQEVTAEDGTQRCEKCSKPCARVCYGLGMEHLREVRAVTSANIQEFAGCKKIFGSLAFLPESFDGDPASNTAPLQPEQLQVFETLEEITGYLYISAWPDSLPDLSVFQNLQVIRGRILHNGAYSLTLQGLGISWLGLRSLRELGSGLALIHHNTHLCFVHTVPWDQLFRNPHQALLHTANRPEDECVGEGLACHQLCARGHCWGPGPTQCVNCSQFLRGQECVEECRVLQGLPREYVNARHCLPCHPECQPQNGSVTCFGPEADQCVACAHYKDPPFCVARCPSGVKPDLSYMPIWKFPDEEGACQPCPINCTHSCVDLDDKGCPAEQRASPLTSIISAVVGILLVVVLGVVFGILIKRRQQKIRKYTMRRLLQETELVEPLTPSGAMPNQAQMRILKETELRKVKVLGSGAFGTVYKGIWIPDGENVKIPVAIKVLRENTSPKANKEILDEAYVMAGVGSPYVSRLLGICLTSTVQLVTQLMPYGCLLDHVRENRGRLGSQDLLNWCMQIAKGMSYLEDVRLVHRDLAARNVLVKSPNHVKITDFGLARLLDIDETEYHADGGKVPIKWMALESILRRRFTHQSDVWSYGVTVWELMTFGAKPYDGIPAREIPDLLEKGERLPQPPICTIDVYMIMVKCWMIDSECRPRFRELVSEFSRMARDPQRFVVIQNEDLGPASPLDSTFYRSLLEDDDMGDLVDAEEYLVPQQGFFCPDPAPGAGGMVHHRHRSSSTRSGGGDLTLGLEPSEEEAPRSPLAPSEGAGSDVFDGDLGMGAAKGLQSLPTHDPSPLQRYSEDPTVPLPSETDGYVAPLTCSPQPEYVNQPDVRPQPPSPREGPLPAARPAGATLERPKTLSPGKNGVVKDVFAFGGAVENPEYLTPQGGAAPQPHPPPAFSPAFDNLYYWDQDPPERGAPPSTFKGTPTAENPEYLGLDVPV

CCCCN(C)C(=O)c1ccc(CS(=O)(=O)c2ccccc2C)o1
93%: viability [1]
inactive: Her2 level [2] 86.5% | viability [3] 93% | viability [4] 120% | viability [5] 81.3% | differential viability (reversal) ([6]; H69AR cells + 2 uM doxorubicin) -5.93% | inhibition [7] 1.28% | inhibition [8] -2.17% | growth inhibition [9] 6.16% | growth inhibition [10] 14.7% | viability increase [11] -1.67% | viability [12] 93.8% | viability [13] 91.7% | inhibition [14] -0.45% | RAM network inhibition [15] 3.61%
87.2%: viability [6, 16]
81.3%: viability [6, 17]

Cc1ccc(C(c2sc3ncnn3c2O)N2CC(C)CC(C)C2)cc1 (stereo not drawn)
97.9%: viability [6, 17]
118%: viability [1]
84.3%: viability [6, 16]
inactive: Her2 level [2] 102% | viability [3] 118% | viability [4] 82.8% | viability [5] 97.9% | differential viability (reversal) ([6]; H69AR cells + 2 uM doxorubicin) 13.6% | inhibition [7] -4.53% | inhibition [8] 1.67% | growth inhibition [9] -6.75% | growth inhibition [10] -6.62% | viability increase [11] 4.2% | viability [12] 99.8% | viability [13] 97% | inhibition [14] 0.24% | RAM network inhibition [15] 1.25%

CCCN(CCC)C(=O)c1c(C)[nH]c(C(=O)OCC)c1C
93.8%: viability [6, 16]
98%: viability [1]
inactive: Her2 level [2] 110% | viability [3] 98% | viability [4] 106% | viability [5] 81.4% | differential viability (reversal) ([6]; H69AR cells + 2 uM doxorubicin) -12.4% | inhibition [7] -0.38% | inhibition [8] -2.33% | growth inhibition [9] 4.14% | growth inhibition [10] -3.27% | viability increase [11] -3.62% | viability [12] 92.9% | viability [13] 86.7% | inhibition [14] 2.12% | RAM network inhibition [15] 1.44%
81.4%: viability [6, 17]

Cn1c(=O)c2c(nc(CN3CCN(Cc4ccccc4)CC3)n2Cc2cccc(Cl)c2)n(C)c1=O
inactive: Her2 level [2] 81.5% | viability [3] 93.5% | viability [4] 69.9% | viability [5] 57.7% | differential viability (reversal) ([6]; H69AR cells + 2 uM doxorubicin) 36.9% | inhibition [7] -6.67% | inhibition [8] 5.5% | growth inhibition [9] 3.47% | growth inhibition [10] -0.975% | viability increase [11] -2.86% | viability [12] 60.8% | viability [13] 58.7% | inhibition [14] 1% | RAM network inhibition [15] 4.53%
93.5%: viability [1]
57.7%: viability [6, 17]
20.9%: viability [6, 16]

Cc1ccc2c(c1)-c1c(cnn1CC(=O)NC(C)CCc1ccco1)CO2 (stereo not drawn)
85.5%: viability [1]
inactive: Her2 level [2] 87% | viability [3] 85.5% | viability [4] 91.5% | viability [5] 85.9% | differential viability (reversal) ([6]; H69AR cells + 2 uM doxorubicin) -5.22% | inhibition [7] -4.36% | inhibition [8] 0.83% | growth inhibition [9] -10.4% | growth inhibition [10] -5.76% | viability increase [11] -3.78% | viability [12] 88.8% | viability [13] 87% | inhibition [14] 2.04% | RAM network inhibition [15] 7.88%
91.1%: viability [6, 16]
85.9%: viability [6, 17]

O=C(Cn1cc2c(n1)CCCCC2)N1CCc2ccccc2C1
92.9%: viability [6, 17]
inactive: Her2 level [2] 114% | viability [3] 116% | viability [4] 95% | viability [5] 92.9% | differential viability (reversal) ([6]; H69AR cells + 2 uM doxorubicin) 3.17% | inhibition [7] -2.18% | inhibition [8] -3% | growth inhibition [9] 7.48% | growth inhibition [10] 10.6% | viability increase [11] 1.54% | viability [12] 86.2% | viability [13] 84.7% | inhibition [14] 1.98% | RAM network inhibition [15] 6.93%
89.8%: viability [6, 16]
116%: viability [1]

Cn1c(=O)oc2cc(S(=O)(=O)N3CCCC(C(=O)NCC4COc5ccccc5O4)C3)ccc21 (stereo not drawn)
90.9%: viability [6, 16]
77%: viability [1]
94%: viability [6, 17]
inactive: Her2 level [2] 79.5% | viability [3] 77% | viability [4] 83.6% | viability [5] 94% | differential viability (reversal) ([6]; H69AR cells + 2 uM doxorubicin) 3.15% | inhibition [7] 0.8% | inhibition [8] -2.79% | growth inhibition [9] -11.9% | growth inhibition [10] -20.4% | viability increase [11] 3.09% | viability [12] 86% | viability [13] 90.4% | inhibition [14] 0.04% | RAM network inhibition [15] 4.73%

Cc1cccc(OCC(=O)N2CCN(C(=O)Cc3ccccc3)CC2)c1
97.3%: viability [6, 17]
inactive: Her2 level [2] 94% | viability [3] 102% | viability [4] 107% | viability [5] 97.3% | differential viability (reversal) ([6]; H69AR cells + 2 uM doxorubicin) -0.125% | inhibition [7] -7.33% | inhibition [8] -0.97% | growth inhibition [9] -11.1% | growth inhibition [10] -28.1% | viability increase [11] -2.39% | viability [12] 85.4% | viability [13] 81.4% | inhibition [14] 0.285% | RAM network inhibition [15] 0.56%
97.5%: viability [6, 16]
102%: viability [1]

COc1cccc(C2C(C(N)=O)=C(C)Nc3nc(CCCO)nn32)c1OC (stereo not drawn)
96.4%: viability [6, 17]
102%: viability [1]
inactive: Her2 level [2] 103% | viability [3] 102% | viability [4] 93.8% | viability [5] 96.4% | differential viability (reversal) ([6]; H69AR cells + 2 uM doxorubicin) -1.08% | inhibition [7] 0.93% | inhibition [8] -3.67% | growth inhibition [9] -8.7% | growth inhibition [10] 14.1% | viability increase [11] -0.88% | viability [12] 105% | viability [13] 104% | inhibition [14] 0.085% | RAM network inhibition [15] 0.27%
97.5%: viability [6, 16]
